AmpC detergent: inhibitors of E. coli AmpC beta-lactamase with detergent | 370,000 compounds, 0.041% hits | AID 485294 | AmpC hydrolysis of nitrocefin, absorbance 480 nm, 0.01% Triton | Potency, µM (titrated, usually from 114 µM), for the others: at the top dose activity change, negative = inhibition, actives largely listed as inhibitors;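 also: potency is read from the fitted curve at half-maximal effect; 0% = no-compound wells and -100% = no-enzyme wells; nearly all actives have a fitted effect of over 25% in size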
Target sequence (P00811 whole entry, looked up): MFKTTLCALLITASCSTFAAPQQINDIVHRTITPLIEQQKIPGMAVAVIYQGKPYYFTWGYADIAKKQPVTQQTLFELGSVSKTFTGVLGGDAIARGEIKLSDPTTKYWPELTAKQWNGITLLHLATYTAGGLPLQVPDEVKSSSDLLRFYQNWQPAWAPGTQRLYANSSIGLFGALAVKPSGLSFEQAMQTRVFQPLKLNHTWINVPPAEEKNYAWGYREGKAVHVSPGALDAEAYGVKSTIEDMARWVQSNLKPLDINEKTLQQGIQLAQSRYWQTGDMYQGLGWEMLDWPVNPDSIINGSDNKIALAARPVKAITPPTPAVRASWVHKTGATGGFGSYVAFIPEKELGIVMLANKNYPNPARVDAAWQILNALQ
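20 mM phosphate pH 7.0 + 0.01% (detergent screen) or 0.0001% Triton X-100; 5.3 nM AmpC reagent; cpd preinc 15 min RT; nitrocefin (800 uM stock) to start; A480 q20 s × 4 min; Activity was normalised to no-enzyme and no-compound control wells.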
AmpC no deterg: inhibitors of E. coli AmpC beta-lactamase without detergent. 330,000 compounds, 0.52% hits. Potency, µM (series often up to 57.1 µM), for the others: at the highest dose activity change, negative = inhibition, usual class: inhibitors. P00811. AmpC nitrocefin hydrolysis, absorbance 480 nm, 0.0001% Triton. AID 485341;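 also: potency is read from the fitted curve at half-maximal effect; plate controls were no compound for no effect and no enzyme for full effect; nearly all actives have a fitted effect of over 20% in size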
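AmpC (5.3 nM in the dispensed reagent) in 20 mM phosphate pH 7.0 with 0.01% (detergent screen) or 0.0001% Triton X-100 was preincubated with compounds for 15 min at room temperature. Nitrocefin was then added from an 800 uM solution, and hydrolysis was followed at 480 nm.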
Shiga inhibitor: Shiga toxin inhibition | Vero cells, Shiga toxin protein synthesis inhibition reporter | inhibition, % at 38.7 µM | 290,000 compounds, 9.2% hits; in the data active = inhibition mostly above about 28%, no sharp cut-off; inactive = mostly below about 43%; also: 0% is about no effect
NS1 inh: influenza NS1 inhibition; Potency, µM (top dose mostly 46.1 µM), for the others: at the top dose activity, positive = more growth; 270,000 compounds, 0.4% hits; AID 2326; calls by dose curve; also: potency is read from the fitted curve at half-maximal effect; actives are rising curves; nearly all actives have a fitted effect of over 50% in size
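Growth recovery, yeast-based: influenza A NS1 expressed in S. cerevisiae causes slow growth, and suppressors are detected by OD600. The parent strain without NS1 is used as positive control.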
CHX counter: counter-screen hit for Shiga toxin inhibitors, cycloheximide. cell reporter, cycloheximide protein synthesis inhibition counterscreen. max response, %. 300,000 compounds, 12% hits; in the data active = max response mostly above about 13%, no sharp cut-off; inactive = mostly below about 14%; also: read at 38.3 µM for the half of the compounds with a filed dose; 0% is about no effect
Active calls of the source: *; i = inactive; ? = inconclusive; . = no result shown; + = active, no number; [ ] = dose if it differs, or a comment. The entries come from a sample that favours hits as a whole. Unless noted, calls follow the shape of the dose curve; as a rule, active = well fitted curve in the direction sought with a large enough effect; inconclusive = small, poorly fitted or top-dose-only effect, or another doubt; inactive = no such curve, though single readings can be large; an effect the other way counts as inactive or inconclusive.

SMILES	AmpC detergent	AmpC no deterg	Shiga inhibitor	NS1 inh	CHX counter
COc1ccccc1Nc1ccc(C(=O)NC2CCCCC2)cn1	1.9%	-8.2%	31.1*	-9.8%	19.2*
Cc1nnc(Sc2cc(NCCCO)c([N+](=O)[O-])c3nonc23)s1	?	28.2µM*	-3.4	-7.1%	9.5
COc1ccc2[nH]c(O)c(N=NC(=O)Cc3cccs3)c2c1	-4.3%	-55.9%	39.1*	-7.4%	27.0*
COc1ccccc1C(=O)NC1CCCCCCC1	?	-6.5%	102.0*	-15.0%	20.1*
COc1ccc(-n2c(COc3cccc4ccccc34)nnc2SCC(=O)NCc2ccco2)cc1	2.7%	25.5%	67.5	?	25.3*
COc1ccc(CC(=O)NCc2cccs2)cc1	-1.2%	-3.3%	15.9	-3.0%	5.6
O=C(CCN1C(=O)C2C3C=CC(C3)C2C1=O)NCCc1ccccc1Cl (stereo unspecified)	?	-2.4%	28.0*	-10.3%	14.1*
COc1ccc(CN(C)CC(=O)N2CCc3ccccc3C2)cc1	?	-4.7%	-14.1	-2.2%	-1.7
O=C(Cn1nnc2ccccc21)OCC(=O)c1ccc(F)cc1	-2.7%	-44.8%	12.7	-6.1%	9.4*
Cc1cc(NC(=O)NC(=O)c2ccccc2)no1	1.4%	-13.3%	38.2*	2.3%	19.7*
Fc1ccc(-c2ccc(/C=N/n3cnnc3)o2)cc1	-0.1%	-17.8%	-7.6	-15.7%	1.4
Cc1ccc(C(=O)OCn2ncc(Cl)c(Cl)c2=O)cc1	-0.9%	-11.1%	-29.8	-203.1%	-11.0
O=C(Nc1ccc2nn(-c3ccccc3)nc2c1)c1cccnc1	-19.0%	5.1%	42.7	-80.4%	22.1*
COc1ccc(C(=O)C2CCCN(C(=O)CCC3=NNC(=O)CC3)C2)c(C)c1 (stereo unspecified)	-2.8%	-12.5%	16.7	2.5%	-4.4
Cc1ccc(NC(=O)CN(C)S(=O)(=O)c2cccs2)cc1F	0.0%	-3.5%	75.2*	-2.4%	37.6*
Cc1cc(C)cc(NC(=O)CC2NCCNC2=O)c1 (stereo unspecified)	-3.1%	-16.0%	17.6	-0.3%	0.9
COc1cc(SC)ccc1C(=O)Nc1cccc(C)n1	1.2%	-1.2%	83.8*	-12.0%	33.1*
CCCCC(=O)Nc1ccccc1C(=O)OCC(=O)c1ccc2c(c1)OCCO2	-6.9%	-30.5%	+	8.3%	38.3*
COc1ccc(/C=N/Nc2nc(-c3ccc(C)cc3)c(NC(C)=O)s2)cc1OC	-2.1%	43.6%	54.9*	?	33.6*
Cn1cc(Br)c(C(=O)Nc2sc3c(c2C(N)=O)CCC3)n1	-1.0%	-4.8%	51.6*	-0.4%	29.7*
O=C(COc1ccc(/C=N/NS(=O)(=O)c2ccccc2)cc1)Nc1ccccc1	-4.3%	-46.0%	60.2	4.9%	21.0*
CCC(=O)NCCc1nc2cc(NC(=O)c3ccc(OC)cc3)ccc2n1C	-8.6%	-4.2%	51.8	2.6%	25.1*
COc1ccc(-c2nn(CC(=O)NCc3ccccc3)c3c2cnc2ccc(F)cc23)cc1	15.1%	.	.	.	.
CCOC(=O)c1ccc(NC(=O)c2cnccn2)cc1	-10.3%	-21.1%	26.5	-2.0%	19.9*
CC(C)C1N(C(=O)N2CCOCC2)CCN1S(=O)(=O)c1ccccc1 (stereo unspecified)	1.0%	-0.1%	-4.0	3.9%	-1.5
SMILES	AmpC detergent	AmpC no deterg	Shiga inhibitor	NS1 inh	CHX counter
O=C(CN1CCN(Cc2ccccc2F)CC1)Nc1ccccc1Cl	-6.8%	145.6%	-6.6	1.6%	5.5
O=C(COc1ccc(/C=N/NC(=O)c2cc3ccccc3o2)cc1Cl)Nc1ccccc1	-7.1%	-14.7%	61.9*	7.2%	47.3*
O=C(CSc1ccc(-c2ccccn2)nn1)Nc1ccc(F)cc1F	-5.9%	9.5%	-6.6	-8.0%	-1.9
COc1cc(N)c(Cl)cc1C(=O)OCC(=O)c1cccs1	-1.0%	-7.3%	54.0*	0.7%	19.4
OC(COc1ccc2c(c1)CCC2)Cn1cnc2ccccc21 (stereo unspecified)	-0.2%	21.0%	74.2*	-51.0%	22.7
CC1CCN(C(=O)CSc2ccc(-c3ccc4c(c3)OCCO4)nn2)CC1	-7.1%	-9.2%	35.1	-2.4%	20.3*
COc1ccc(NC(=O)CSc2nnc(-c3ccc(C)cc3)o2)cc1	7.5%	.	.	.	.
CC(=C/c1ccco1)/C=N/NC(=O)CSc1nnc(SCc2ccc(C)cc2)s1	-10.6%	-29.8%	32.8*	7.2%	45.4*
COc1ccccc1NC(=O)CSc1nc(SC)ns1	-14.1%	-26.7%	15.8	-11.9%	6.7
CCOC(=O)c1cccc(NC(=O)CC(c2ccc(F)cc2)N2Cc3ccccc3C2=O)c1 (stereo unspecified)	24.4%	.	.	.	.
N#Cc1cnn2ccc(-c3ccc4c(c3)CCC4)nc12	0.6%	-14.1%	16.0	.	12.3
O=C(CSc1nnc(COc2ccc(Cl)cc2)o1)NC1CCCCC1	?	-13.1%	.	.	.
O=C(N=C1c2ccccc2CN1c1cccc(Cl)c1)c1cccnc1	?	-28.0%	26.3*	0.0%	33.5*
CCC(=O)NNC(=O)CCC(=O)Nc1cccc(Cl)c1C	-9.4%	-3.3%	-12.8	.	-0.6
Cc1cc(=O)n2cc(-c3ccccc3)nc2[nH]1	1.5%	?	0.0	0.1%	22.2*
Fc1ccc(CNc2ncnc3c2cnn3-c2ccccc2)cc1	1.6%	.	21.9	-20.1%	16.7
Nc1ccc(NC(=O)NC2CCCCC2)cc1[N+](=O)[O-]	-2.2%	-17.1%	64.5*	9.4%	33.3*
CCc1ccc(NC(=O)CSc2nc3c(sc4ccccc43)c(=O)n2CCCOC(C)C)cc1	4.2%	.	.	.	.
Fc1cccc(NC(=S)NCc2ccc(Cl)cc2)c1	0.3%	-40.0%	15.7	-31.8%	-1.1
O=C(Nc1ccncc1)c1ccc(Br)cc1	-5.7%	-4.6%	45.1	-31.1%	10.0
CC1(C)CC(=O)C2=C(C1)O[C@@]1(c3ccsc3)Cc3cc(C#N)ccc3C2O1	?	-28.4%[11.4 µM]	i	27.1%	1.5
COc1ccc(N2C(=O)c3ccccc3NC2c2ccc(OC)c(COc3ccccn3)c2)cc1 (stereo unspecified)	-12.4%	-27.9%	11.1	3.5%	16.1*
O=C(NC(=S)N1CCCc2ccccc21)c1ccc(Cl)cc1	-5.5%	13.9%	73.3*	?	52.2*
Cc1ccc(Nc2nc(C)c(NC(=O)c3ccc(C)cc3)c(Nc3ccc(C)cc3)n2)cc1	12.4%	.	.	.	.
c1cncc(-c2nc(-c3cccs3)cs2)c1	-10.6%	-10.5%	53.3	-64.3%	44.0*
SMILES	AmpC detergent	AmpC no deterg	Shiga inhibitor	NS1 inh	CHX counter
CSc1nc2ccc(NC(=O)C3=NN(c4ccccc4)C(=O)CC3)cc2s1	-8.1%	16.8%[11.4 µM]	17.2	.	6.3
Cc1cc(C)c(NC(=O)Cn2nnc(-c3ccccc3)n2)c(C)c1	-2.2%	.	.	.	.
O=C(Cc1ccccc1)N/N=C/c1cc(Br)cc(Br)c1O	2.1%	-53.5%	11.6	-8.6%	-3.4
NC(=O)c1ccccc1NC(=O)CSC1=NCCS1	-0.5%	-25.9%	14.4	21.8%	10.6*
CCOP(=O)(OCC)C(=Cc1cc(C(C)(C)C)c(O)c(C(C)(C)C)c1)P(=O)(OCC)OCC	.	.	-5.2	.	-3.8
CN(C)c1ccc(/C=C(/NC(=O)c2ccccc2)C(=O)N2CCCC2)cc1	-7.2%	-5.0%	-13.0	4.7%	-3.0

Compound activity (PubChem BioAssay)
